Compound activity: PubChem, National Center for Advancing Translational Sciences (NCATS)
HP1b binding inh – HTS for Inhibitors of HP1-beta Chromodomain Interactions with Methylated Histone Tails; Potency, µM (series often up to 114 µM), hits mostly inhibitors; AlphaScreen HP1-beta / biotin-H3K9me3 peptide binding; 390,000 tested, 0.56% active; also: nearly all actives have a fitted effect of over 70% in size
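AlphaScreen: HP1-beta (50 nM) preformed 30 min with biotin-H3(1-18)K9me3 peptide (50 nM) in PBS pH 7.4, 0.01% Tween-20. Compound added for 30 min at RT, then streptavidin donor/nickel chelate acceptor beads (10 ug/mL) for 30 min.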
PLK1 PBD inh – qHTS for Inhibitors of PLK1-PDB (polo-like kinase 1 - polo-box domain): Primary Screen; Serine/threonine-protein kinase PLK1 (Homo sapiens), P53350; AID 720504, 2013; Plk1 PBD binding of FITC phosphopeptide, fluorescence polarization; Potency, µM, usual class: inhibitors; 360,000 tested, 2.8% active; also: series mostly up to about 57 µM; nearly all actives have a fitted effect of over 65% in size
JMJD2A Tudor – qHTS Assay for Inhibitors of JMJD2A-Tudor Domain. AlphaScreen JMJD2A-Tudor / H3K4me3 peptide binding. Potency, µM (series often up to 114 µM), usual class: inhibitors. 390,000 tested, 4.4% active. AID 504339, 2011; also: nearly all actives have a fitted effect of over 50% in size
Target sequence (O75164 whole entry, looked up, the tested form may be a part): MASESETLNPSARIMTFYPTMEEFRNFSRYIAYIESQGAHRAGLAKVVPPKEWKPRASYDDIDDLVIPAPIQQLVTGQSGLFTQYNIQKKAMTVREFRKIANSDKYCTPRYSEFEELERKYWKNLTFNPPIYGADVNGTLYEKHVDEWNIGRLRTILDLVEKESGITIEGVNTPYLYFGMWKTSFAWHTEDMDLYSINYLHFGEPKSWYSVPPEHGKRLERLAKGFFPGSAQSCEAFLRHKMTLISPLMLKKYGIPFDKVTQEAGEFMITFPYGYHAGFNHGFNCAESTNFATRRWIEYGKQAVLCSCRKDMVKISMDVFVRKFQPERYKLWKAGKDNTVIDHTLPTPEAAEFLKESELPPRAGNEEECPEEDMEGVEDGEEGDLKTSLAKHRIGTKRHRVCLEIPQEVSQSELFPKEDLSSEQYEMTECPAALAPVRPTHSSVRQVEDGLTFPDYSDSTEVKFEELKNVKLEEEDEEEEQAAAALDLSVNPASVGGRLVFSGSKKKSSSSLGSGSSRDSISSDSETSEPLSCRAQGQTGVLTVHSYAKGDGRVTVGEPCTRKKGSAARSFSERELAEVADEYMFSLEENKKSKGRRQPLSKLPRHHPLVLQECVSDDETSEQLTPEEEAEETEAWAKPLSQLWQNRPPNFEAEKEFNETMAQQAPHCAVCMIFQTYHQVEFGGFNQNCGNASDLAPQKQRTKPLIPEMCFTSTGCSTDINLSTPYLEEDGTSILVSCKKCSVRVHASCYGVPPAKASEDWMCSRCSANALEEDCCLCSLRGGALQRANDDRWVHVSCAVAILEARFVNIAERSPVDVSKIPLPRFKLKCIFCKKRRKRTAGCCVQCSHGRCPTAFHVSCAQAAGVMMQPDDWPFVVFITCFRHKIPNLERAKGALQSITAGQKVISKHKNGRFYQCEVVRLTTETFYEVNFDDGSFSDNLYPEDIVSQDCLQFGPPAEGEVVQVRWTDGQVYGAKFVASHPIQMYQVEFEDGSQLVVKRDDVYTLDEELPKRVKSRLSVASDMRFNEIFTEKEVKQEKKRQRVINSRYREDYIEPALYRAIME
G9a block – qHTS Assay for Inhibitors of Histone Lysine Methyltransferase G9a; G9a H3K9 monomethylation, AlphaScreen, 2 h; Potency, µM (series often up to 102 µM), hits mostly inhibitors; 350,000 tested, 8.8% active; AID 504332, 2011; also: nearly all actives have a fitted effect of over 75% in size
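Enzyme 20 nM + cpd, 15 min RT; add b-H3K9 pep 500 nM / SAM 20 uM; 2 h RT; anti-H3K9me1 Ab 0.5 ug/mL + SA donor / anti-rabbit acceptor beads 20 ug/mL each, 10 min; AlphaScreen read.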
BAZ2B block – qHTS Assay for Inhibitors of BAZ2B; AlphaScreen BAZ2B-H3K14Ac peptide displacement; Potency, µM (top dose mostly 114 µM), most hits filed as inhibitors; 360,000 tested, 4.4% active; Bromodomain adjacent to zinc finger domain protein 2B (Homo sapiens), Q9UIF8; also: nearly all actives have a fitted effect of over 60% in size
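Complex of BAZ2B and biotin-H3K14Ac (50 nM apiece) forms over 30 min at RT, then faces library compounds up to 110 uM for another 30 min; AlphaScreen beads added, 20 min dark incubation, luminescence read.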
ALOX12 inh – Primary qHTS assay for inhibitors of human arachidonate 12S-lipoxygenase (ALOX12): Round 2 | Polyunsaturated fatty acid lipoxygenase ALOX12 (Homo sapiens), P18054 | purified 12hLO, xylenol orange hydroperoxide absorbance | Potency, µM (titrated, usually from 108 µM), usual class: inhibitors | 580,000 tested, 1.1% active | AID 1671190, 2021
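Hydroperoxide product was detected by ferrous iron/xylenol orange as the 573 to 405 nm absorbance ratio. Arachidonic acid at 40 uM (final) was turned over for 30 min at room temperature by 150 nM human 12hLO, pH 7.0 Hepes buffer, after 15 min compound preincubation.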
Large screens that a line does not name were inactive. This is a sample that favours compounds with a hit; in the whole collection about 9% have one here. Calls follow the shape of the dose curve; as a rule, active = well fitted curve in the direction sought with a large enough effect; inconclusive = small, poorly fitted or top-dose-only effect, or another doubt; inactive = no such curve, though single readings can be large; an effect the other way counts as inactive or inconclusive.

CN1CCN(C(c2ccc(C(F)(F)F)cc2)c2cc(Cl)c3cccnc3c2O)CC1 (stereo not drawn)	G9a block 11µM, BAZ2B block 40µM, ALOX12 inh inconclusive (no result: HP1b binding inh, PLK1 PBD inh, JMJD2A Tudor)
Cc1ccc(NC(=O)CN(C)C(=O)C(c2ccccc2)c2ccccc2)cc1	none
O=C(NCCCn1ccnc1)Nc1ccc(Cl)c(Cl)c1	JMJD2A Tudor inconclusive, BAZ2B block 40µM
O=C(CN1CCOCC1)N/N=C/c1c(O)ccc2ccccc12	BAZ2B block 44.7µM
O=C(CSc1cn(CC(=O)N2CCCCC2)c2ccccc12)NCC1CCCO1 (stereo not drawn)	PLK1 PBD inh 27µM, JMJD2A Tudor 50µM
O=C(Cc1ccsc1)N1CCc2c([nH]c3ccccc23)C1c1ccccn1 (stereo not drawn)	JMJD2A Tudor inconclusive, G9a block 50µM
CCn1cnnc1SCC(=O)Nc1sc2c(c1C#N)CCC(C)C2 (stereo not drawn)	none (no result: HP1b binding inh, PLK1 PBD inh, JMJD2A Tudor, G9a block, BAZ2B block)
COc1ccc(C(=O)Nc2c(O)ccc3ccccc23)cc1OC	PLK1 PBD inh inconclusive, ALOX12 inh inconclusive (no result: G9a block, BAZ2B block)
Cc1c(NC(=O)CN2C(=O)NC3(CCCC3)C2=O)c(=O)n(-c2ccccc2)n1C	none
CN(C)S(=O)(=O)c1ccc(S(=O)(=O)N(CC(=O)Nc2ccccc2)CC2CCCO2)cc1 (stereo not drawn)	G9a block 32µM
CCN1CCN(c2ccc(S(=O)(=O)N3CCOCC3)cc2NC(=O)c2ccc(Cl)cc2Cl)CC1	G9a block 12.6µM, ALOX12 inh inconclusive
O=C(N/N=C/c1c(F)c(F)c(F)c(F)c1F)c1cccc(S(=O)(=O)N2CCOCC2)c1	none (no result: BAZ2B block)
CC(C)CC(=O)NC1CCN(c2ccc(F)cc2)C1=O (stereo not drawn)	none (no result: HP1b binding inh, PLK1 PBD inh, JMJD2A Tudor, G9a block, BAZ2B block)
Cc1ccc(C2=NS(=O)(=O)N(C)C(C(=O)NC3CCCC3)=C2)cc1	none
CC(=O)N1N=C(C)CC1c1ccc(OCc2ccccc2)cc1 (stereo not drawn)	none
Cn1c(-c2ccc(-c3ccccc3)cc2)c[nH]c1=S	JMJD2A Tudor inconclusive, G9a block 14µM, ALOX12 inh 40µM
Cc1ccc(C)c(C(C)NC(=S)NC2CCCCC2)c1 (stereo not drawn)	ALOX12 inh 45µM
COCCn1c(SCC(=O)c2ccc(OC)c(OC)c2)nnc1-c1ccc(Cl)cc1	none (no result: HP1b binding inh, PLK1 PBD inh, JMJD2A Tudor, G9a block, BAZ2B block)
Cc1ccccc1N=Nc1c(C)[nH]n(-c2ccccc2)c1=O	HP1b binding inh 35µM, JMJD2A Tudor inconclusive, G9a block 2.2µM, BAZ2B block inconclusive (no result: ALOX12 inh)
O=C(O)/C=C/C(=O)NNC(=O)c1ccc(Cl)cc1Cl	PLK1 PBD inh 24µM, G9a block inconclusive, BAZ2B block inconclusive
O=C(CSc1nnc(NC2CCCCC2)s1)NN1C(=O)NC2(CCCCC2)C1=O	JMJD2A Tudor inconclusive, G9a block 44.7µM
CCC(CC)NC(=O)C1CCN(S(=O)(=O)c2cccs2)CC1	none
CCOC(=O)c1c(N)sc(C(N)=O)c1C	HP1b binding inh inconclusive, PLK1 PBD inh inconclusive, G9a block inconclusive
CCCC[N+](C)(C)CCC(=O)NC(C)(C)CS(=O)(=O)[O-]	HP1b binding inh inconclusive, JMJD2A Tudor 56µM, G9a block inconclusive, BAZ2B block 50µM
Cc1ccc2nc(Cc3ccc(N)cc3)oc2c1	none
CN(Cc1cccnc1)C1CCCc2ccccc21 (stereo not drawn)	none (no result: HP1b binding inh, PLK1 PBD inh, JMJD2A Tudor, G9a block, BAZ2B block)
CCOc1ccc(NCc2nc3ccccc3n2CCOc2ccc(C)cc2)cc1	HP1b binding inh inconclusive, JMJD2A Tudor 11.2µM, G9a block 14.1µM, BAZ2B block 12.6µM (no result: PLK1 PBD inh)
CSC1=NSC2=NC(=O)/C(=C\c3cccs3)C(=N)N12	G9a block inconclusive
O=C(CCn1c(=S)[nH]c2cc3c(cc2c1=O)OCO3)NCc1cccc(Cl)c1	none
O=c1c2sccc2[nH]c(=S)n1-c1ccccc1	JMJD2A Tudor 5.6µM, G9a block inconclusive, ALOX12 inh inconclusive
CN(Cc1ccccc1)C(=O)c1ccc(NC(=O)Cc2cccc(NC(=O)C3CCCN(C(=O)C4CCCCC4)C3)c2)cc1 (stereo not drawn)	none
CCc1ccc(Nc2nnc(SCC(=O)NC(=O)CN3CCCC3=O)s2)cc1	JMJD2A Tudor inconclusive, G9a block 6.3µM, BAZ2B block inconclusive
N#C/C(=N\Nc1ccc(Cl)cc1)C(=O)c1ccccc1	HP1b binding inh inconclusive, PLK1 PBD inh inconclusive, JMJD2A Tudor 44.7µM, G9a block inconclusive, BAZ2B block 50.1µM, ALOX12 inh inconclusive
COc1ccc(N=C2C(=O)N3c4c(cccc42)C(C)=CC3(C)C)cc1	HP1b binding inh 28.2µM, JMJD2A Tudor 14.1µM, G9a block 10µM, BAZ2B block 35.5µM
CCN(CC(=O)NCc1ccc(F)cc1)C(=O)/C=C/c1ccco1	G9a block inconclusive, ALOX12 inh inconclusive
C/C(=N\NC(=O)c1cccc(N/N=C(\C)c2ccco2)c1)c1ccco1	JMJD2A Tudor inconclusive, G9a block 35µM
CCOC(=O)C1=C(CSc2nc3c(cc2C#N)CN(C)CC3)OC(N)=C(C#N)C1c1ccc(F)cc1 (stereo not drawn)	JMJD2A Tudor inconclusive, G9a block 40µM, BAZ2B block inconclusive, ALOX12 inh inconclusive
Cc1c(C(=O)Nc2cccc(C#N)c2)sc2nc3n(c(=O)c12)CCCCC3	G9a block inconclusive, BAZ2B block 50.1µM (no result: PLK1 PBD inh)
Cc1cc(C(=O)OC(C(=O)Nc2cccc(C(F)(F)F)c2)c2ccccc2)c(C)o1 (stereo not drawn)	none
FC(F)(F)c1cnc(N/N=C/c2ccncc2)c(Cl)c1	none
CSC1=N/C(=C\c2ccc(C)o2)C(=O)S1	JMJD2A Tudor inconclusive, G9a block 12.6µM, BAZ2B block 44.7µM, ALOX12 inh 44.7µM
O=C(O)C1Cc2ccccc2CN1C(=O)c1ccco1 (stereo not drawn)	JMJD2A Tudor inconclusive
O=C1NC(=O)C2(COC(c3cccnc3)OC2)S1 (stereo not drawn)	G9a block inconclusive
COc1ccc(-n2cc(-c3ccc4c(c3)OCO4)n(CC(=O)Nc3cccc(C)c3)c2=O)cc1	JMJD2A Tudor inconclusive, G9a block inconclusive, ALOX12 inh inconclusive (no result: PLK1 PBD inh)
O=C1CS/C(=N/N=C\c2ccn[nH]2)N1	BAZ2B block 50.1µM (no result: G9a block)
COC(=O)NNC(=O)c1ccccc1OC	none
COc1ccc(NC(=O)c2ccc([N+](=O)[O-])o2)cc1	G9a block inconclusive
Cc1ccc(-c2[nH][nH]c(=O)c(=O)c2N=Nc2ccccc2)cc1	HP1b binding inh inconclusive, PLK1 PBD inh 29.9µM, G9a block 44.7µM
